# Laboratory results: PubChem BioAssay AID1259240 (Keith Lab, Institute of Cancer Science, University of …, 2017)
# A number with no mark means an inactive call. Active and inactive are the calls of the source. No stated cut-off is given here; in the data, active means fold change mostly below about -2 (no sharp cut-off); inactive means mostly above about -1.8.
# Assay: TERT promoter activity modulators, primary screen, cell-based, luciferase reporter, human (AID 1259240)
# Details: A2780 TERT promoter luciferase reporter, 16 h; at 20 µM, fold versus average of vehicle-only wells
SMILES,fold change,outcome
Cc1ccc(-n2c(C)c3c(C)nn4cc(C)cc4c3c2C)cc1,-2.26 (active),
O=c1/c(=C/c2ccc(F)cc2)sc2nc(-c3ccco3)nn12,-1.22,
CCOC(=O)Cc1nnc2c(Nc3ccccc3Cl)nc3nonc3n12,-1.8,
Fc1ccc(-c2ncc3ccccn23)cc1,1.16,
CCOC(=O)C1CCCN(c2c(N3CCC(C(N)=O)CC3)c(=O)c2=O)C1 (centres undefined),-1.23,
CC(C)CCSc1nc(-c2ccc([N+](=O)[O-])cc2)nc2c1c(=O)n(C)c(=O)n2C,1.2,
O=C(Nc1ccc2nc3n(c(=O)c2c1)CCCCC3)C(=O)NC1CCCCC1,-1.44,
CN1CCc2nc3sc(C(=O)Nc4ccc(F)cc4)c(N)c3cc2C1,-1.42,
CC(=O)C(Sc1nc(C)nc2c1c(=O)n(C)c(=O)n2C)C(C)=O,1.87,
CN(C)S(=O)(=O)N(CC(=O)Nc1ccccc1F)c1ccccc1,-1.38,
CC(C)Cc1nnc(NC(=O)CSc2nc(N)cc(=O)[nH]2)s1,,active
CCOc1ccc(-n2c(C)c(C(C)=O)c3cc(OCC(N)=O)ccc32)cc1,-1.01,
CC(C)(C)OC(=O)CN1C(=O)c2ccccc2S1(=O)=O,1.98,
Cc1cc(C)n(-c2nc3ccccc3n3nnnc23)n1,1.46,
CCCc1cc(C(=O)Nc2c(C)n(C)n(-c3ccccc3)c2=O)no1,-1.12,
O=C(CSc1nc2sc3c(c2c(=O)[nH]1)CCCC3)N1CCOCC1,-4.39 (active),
Cc1ccc(Nc2nc3ccccc3n3cnnc23)cc1,1.11,
CCOc1ccc2c(c1)CN(Cc1ccc(Cl)cc1)CO2,-1.71,
COc1cc2c(c(OC)c1OC)C(c1cccnc1)CC(=O)N2 (centres undefined),-1.07,
CC(C)n1cnc2cc(NCc3ccccc3Cl)ccc21,-2.21 (active),

SMILES,fold change,outcome
Cc1cc(NC(=O)CSCc2nc(-c3cccc(F)c3)oc2C)no1,1.06,
O=S1(=O)NC(=NC2CCCCCC2)c2ccccc21,,inactive
COC(CNS(=O)(=O)c1cccc2cccnc12)OC,-1.06,
Cc1ccc(OCc2nc(-c3ccc(-n4cccc4)cc3)no2)cc1C,-2.34 (active),
CCCCC1=NN(C(=O)C(=O)Nc2ccc(Br)cc2)C(O)(C(F)(F)F)C1 (centres undefined),1.01,
CCOC(=O)c1nn(-c2ccc(C)cc2)c(=O)c2c(NC(=O)c3ccc(C)c([N+](=O)[O-])c3)scc12,1.24,
Brc1ccc2c(c1)CN(Cc1ccc3c(c1)OCO3)CO2,-1.55,
C=C1c2cc(CC)ccc2NC(=O)N1c1ccc(C)cc1,1.01,
CSc1ccc(-c2nc3sccn3c2Nc2ccccc2)cc1,-1.05,
C=CCN(C(=O)C1CCC(CNS(=O)(=O)c2cccc3nsnc23)CC1)C1CCCCC1 (centres undefined),-1.05,
Cc1ccc(-n2c(C)cc(/C=C3/SC(=S)N(CC(=O)O)C3=O)c2C)cc1,-5.22 (active),
CCOC(=O)Cn1c(=O)oc2cc(S(=O)(=O)NCc3cccs3)ccc21,-1.2,
CC(Sc1nc(-c2ccco2)nc2c1c(=O)n(C)c(=O)n2C)C(=O)O (centres undefined),1.38,
CCc1c2c(nc3sc(C(=O)NCc4ccc5c(c4)OCO5)c(N)c13)CC(C)(C)CC2=O,-1.01,
Cc1nc(SCc2c(F)cccc2Cl)c2c(=O)n(C)c(=O)n(C)c2n1,1.27,
O=C(NCc1ccc(Cl)cc1)Nc1ccc2snnc2c1,-1.36,
Cc1ccc(-c2n[nH]c3c2C(c2cccc([N+](=O)[O-])c2)NC3=O)cc1 (centres undefined),1.04,
O=C(c1ccc2c(=O)n3c(nc2c1)CCCCC3)N1CCCCCC1,1.21,
CC(C)n1cnc2cc(NCc3ccccn3)ccc21,-1.44,
